Most compounds without a hit are left out; they make up all but 11% or so of the library.
HCV inhibitor – HCV inhibition; Huh7.5.1 HCVcc-Cre infection, luciferase reporter, 44 h; Potency, µM (titrated, usually from 41.8 µM), inactives show top-dose activity change, negative = inhibition, hits mostly inhibitors; 340,000 tested, 3.4% active
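Whole-lifecycle infectious HCVcc-Cre system; cells 1,000/well, compound then virus (~0.5 moi) added 4 h after plating, 44 h culture. Luciferase read 15 sec following 15 min substrate incubation, room temp.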
AMA1-RON2 inh – inhibitors of Plasmodium falciparum AMA1-RON2 interaction | AlphaScreen AMA1-biotinylated RON2 peptide binding | Potency, µM (titrated, usually from 58.2 µM), without a hit: at the top dose activity change, negative = inhibition, usual class: inhibitors | 360,000 tested, 0.2% active;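 further: 0% = vehicle wells and -100% = peptide control; nearly all actives have a fitted effect of over 45% in size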
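AMA1 (3D7) with his tag at 25 nM final met compounds first, then biotinylated RON2 peptide at 25 nM; detection used donor plus acceptor beads, 10 µg/mL apiece, read by AlphaScreen after 30 min at room temperature.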
Pf growth 96h – P. falciparum growth inhibition at 96 hours; P. falciparum luciferase reporter growth, 96 h; Potency, µM (top dose mostly 28.7 µM), inactives show at the highest dose activity change, negative = inhibition, actives largely listed as inhibitors; 320,000 tested, 6.9% active; AID 504834
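Luminescence readout: decreased luciferase signal marks inhibited growth of reporter-expressing P. falciparum in infected red cells (2% hematocrit, 0.05% parasitemia final), exposed to compound two generations (96 h, 37 C, 5% CO2).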
Pf growth 48h – inhibits P. falciparum growth in the first generation, 48 h. P. falciparum luciferase growth in erythrocytes, 48 h. Potency, µM (series often up to 28.7 µM), inactives show at the highest dose activity change, negative = inhibition, actives largely listed as inhibitors. 310,000 tested, 5.9% active. AID 504832
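Erythrocytes infected with P. falciparum carrying an integrated firefly luciferase reporter (2% hematocrit, 0.1% parasitemia final) were exposed to compounds in RPMI 1640 with 0.5% Albumax at 37 C, 5% CO2. Growth inhibition was scored as reduced luminescence.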
AmpC detergent – AmpC beta-lactamase inhibition with detergent present | P00811 | Potency, µM (highest dose often 114 µM), without a hit: at the top dose activity change, negative = inhibition, hits mostly inhibitors | 370,000 tested, 0.041% active | AID 485294 | AmpC hydrolysis of nitrocefin, absorbance 480 nm, 0.01% Triton;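 further: 0% = no-compound wells and -100% = no-enzyme wells; nearly all actives have a fitted effect of over 25% in size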
Target sequence (P00811 whole entry, looked up): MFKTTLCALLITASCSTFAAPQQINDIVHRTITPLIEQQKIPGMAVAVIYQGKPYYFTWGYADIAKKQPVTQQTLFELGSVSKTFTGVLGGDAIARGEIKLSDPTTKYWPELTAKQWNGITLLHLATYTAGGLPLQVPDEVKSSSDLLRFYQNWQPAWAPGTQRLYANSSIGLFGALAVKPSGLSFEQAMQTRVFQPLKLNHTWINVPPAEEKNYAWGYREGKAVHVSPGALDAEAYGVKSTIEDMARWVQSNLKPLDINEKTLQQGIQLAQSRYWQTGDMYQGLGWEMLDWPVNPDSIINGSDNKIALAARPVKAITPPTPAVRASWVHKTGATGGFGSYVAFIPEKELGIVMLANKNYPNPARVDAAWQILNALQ
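20 mM phosphate pH 7.0 + 0.01% (detergent screen) or 0.0001% Triton X-100; 5.3 nM AmpC reagent; cpd preinc 15 min RT; nitrocefin (800 uM stock) to start; A480 q20 s × 4 min; Activity was normalised to no-enzyme and no-compound control wells.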
AmpC no deterg – inhibitors of E. coli AmpC beta-lactamase without detergent | P00811 | AmpC nitrocefin hydrolysis, absorbance 480 nm, 0.0001% Triton | Potency, µM (series often up to 57.1 µM), for inactives: at the highest dose activity change, negative = inhibition, actives largely listed as inhibitors | 330,000 tested, 0.52% active | AID 485341;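 further: plate controls were no compound for no effect and no enzyme for full effect; nearly all actives have a fitted effect of over 20% in size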
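20 mM phosphate pH 7.0 + 0.01% (detergent screen) or 0.0001% Triton X-100; 5.3 nM AmpC reagent; cpd preinc 15 min RT; nitrocefin (800 uM stock) to start; A480 q20 s × 4 min; Activity was normalised to no-enzyme and no-compound control wells.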
* = called active by the depositor; ? = inconclusive; · = not tested or not shown; [ ] = another dose, or the depositor's remark. The call rests on the fitted dose curve; in most records, active means well fitted curve in the direction sought with a large enough effect; inconclusive means small, poorly fitted or top-dose-only effect, or another doubt; inactive means no such curve, though single readings can be large; an effect the other way counts as inactive or inconclusive. Unless noted, on the % scale 0 is the no-effect control and ±100 the full control effect; potency means the concentration at half of the fitted maximal effect.

SMILES	HCV inhibitor	AMA1-RON2 inh	Pf growth 96h	Pf growth 48h	AmpC detergent	AmpC no deterg
Cc1cc(C)n(-c2nc3sc4c(c3c3nnc(SC(C)C)n23)CC(C)(C)OC4)n1	8%	-3%	·	·	·	·
COc1ccc([C@@H]2[C@@H]3C(=O)N(C(C)(C)C)C(=O)[C@@H]3[C@]3(Cc4ccccc4)C(=O)N(c4ccc(C(F)(F)F)cc4)C(=O)N23)cc1	17%	-6%	5.9µM*	?	-14%	-12%
OC(COc1ccccc1)CN1CCCCCC1 (stereo not drawn)	-21%	0%	61%	?	3%	-22%
CSc1nnc2n(C)c3c(c(=O)n12)C1(CCCC1)Cc1ccccc1-3	?	5%	10µM*	?	-13%	-7%
Cc1cc(N2CCN(C)CC2)nc2ccc(NC(=O)c3ccccc3F)cc12	-24%	-6%	9.3µM*	33%	?	22%
O=C(Cn1c(=O)n(CCCS(=O)(=O)C2CCCCC2)c(=O)c2ccccc21)Nc1ccc(F)c(Cl)c1	·	·	·	·	12%	·
CC(C)CNC(=O)COC(=O)c1cc(S(=O)(=O)N2CCCCC2)ccc1N1CCOCC1	-5%	-2%	?	?	?	66%
COc1ccc(CN2CC(=O)N(c3ccccc3OC)C2=S)cc1OC	-3%	7%	-5%	·	-16%	33%
COc1ccc(OC)c(C2CC(=O)Nc3c2c(=O)[nH]c2nc4ccccc4n32)c1 (stereo not drawn)	·	·	·	·	1%	·
CCCNC(=O)COc1coc(CN2CCN(c3ccccc3F)CC2)cc1=O	1%	0%	-9%	2%	1%	4%
COc1ccc(C2=C(C)C(N3CCC(C(=O)Nc4ccc(F)cc4C)CC3)=NS2(=O)=O)cc1	·	·	·	·	16%	·
Cc1cccc(-n2c3nc(=O)n(C)c(=O)c-3cc3c(C)nn(-c4ccccc4)c32)c1C	·	·	·	·	5%	·
CC1CCN(C(=O)Cn2cc(SCc3cccc(F)c3)c3ccccc32)CC1	·	·	·	·	18%	·
CCC(=O)c1ccc(OCC(=O)OCC(=O)c2cc(C)n(C)c2C)cc1	·	1%	13µM*	?	1%	-7%
CCOCCCNC(=O)c1cn(C)c2ccc(S(=O)(=O)N3CCCC3)cc2c1=O	10%	4%	6.6µM*	-27%	-1%	0%
Cc1cc(C)c(NC(=O)Cn2c(=O)oc3cc(S(=O)(=O)N4CCCCCC4)ccc32)c(C)c1	·	·	·	·	10%	·
Cc1ccc(N2CCN(S(=O)(=O)c3nnc(NC(=O)c4cccc(F)c4)s3)CC2)cc1	·	·	·	·	14%	·
COc1cc2c(cc1OC)CN(C(=O)CSc1nc(C)cc(C)c1C#N)CC2	?	-4%	6.6µM*	?	-9%	31%
CCN(CC)c1nc(-c2ccccc2)nc2ccccc12	11µM*	6%	?	18%	-9%	-7%
Cc1cccc2c(=O)c(C(=O)NCCc3ccccc3)c[nH]c12	-27%	-10%	4.7µM*	21%	-9%	-23%
Cc1oc(-c2cccc(Cl)c2)nc1CN1CCCC(C(=O)NCc2ccc(F)cc2)C1 (stereo not drawn)	·	·	·	·	5%	·
COc1ccc(N2Cc3cccc(C(=O)Nc4ccc(Cl)cc4)c3C2=O)cc1	·	·	·	·	-14%	·
Cc1ccc(C)c(Nc2nnc(-c3ccc(C)c(S(=O)(=O)NCC4CCCO4)c3)c3ccccc23)c1 (stereo not drawn)	·	·	·	·	10%	·
CC(C(=O)Nc1cc(C(F)(F)F)ccc1Cl)n1nnc2sc3c(c2c1=O)CCCC3 (stereo not drawn)	·	·	·	·	-5%	·
CCOC(=O)c1oc2ccccc2c1NC(=O)c1cccc(OC)c1	-26%	15%	73%	?	2%	-4%
SMILES	HCV inhibitor	AMA1-RON2 inh	Pf growth 96h	Pf growth 48h	AmpC detergent	AmpC no deterg
COC(=O)C1=C(C)N(Cc2ccc(C)cc2)C(=O)/C1=C\c1cc(OC)c(OC)c(OC)c1	?	35µM*	34%	10µM*	-11%	88%
COc1cc2[nH]c(=S)nc(NCc3ccc(C)cc3)c2cc1OC	-11%	84%	13µM*	?	-2%	6%
O=C(CCCOc1ccccc1)N1CCN(S(=O)(=O)c2ccc(Cl)cc2)CC1	-8%	-6%	9%	12µM*	5%	-13%
Cc1oc(-c2ccc(Cl)cc2)nc1CN1CCC(C(=O)NCCCN2CCOCC2)CC1	8.9µM*	0%	?	?	4%	100%
CCN(CC)S(=O)(=O)c1ccc(C(=O)NC2CC(=O)N(c3ccc(OC)c(OC)c3)C2)cc1 (stereo not drawn)	·	·	·	·	3%	·
Cc1nc2c3ccccc3nc(NNC(=O)CCC(=O)N3CCCC(C)C3)n2n1 (stereo not drawn)	1%	49%	9.3µM*	0%	3%	-9%
Fc1cnc(N/N=C/c2ccc(-c3ccc(Br)cc3)o2)nc1N1CCOCC1	16%	24%	5.9µM*	?	2%	34%
COc1ccc(CNC(=O)Cn2c(=O)nc(-c3ccccc3)c3cc(Cl)ccc32)cc1OC	·	·	·	·	6%	·
CCOc1ccc(Cn2nnc3c(=O)[nH]c(C4CCN(C(=O)c5ccccc5)CC4)nc32)cc1	·	·	·	·	-2%	·
Cc1cc(NC(=O)CCC(=O)N(Cc2ccccc2)C2(C(=O)NC3CCCCC3)CCCC2)no1	-4%	-10%	?	9.3µM*	2%	45%
COc1ccc(OCC(=O)NC2CC(=O)N(c3cccc(OC)c3)C2)cc1 (stereo not drawn)	·	·	·	·	6%	·
CCCc1c(C)nc2ccc(OC)cc2c1SCCC(=O)O	5%	17%[2.32 µM]	12µM*	10%	-7%	-14%
O=C1C(=C(c2ccccc2)c2ccccc2)Nc2ccccc21	?	25µM*	·	?	0%	-24%
Cc1ccccc1CCNC(=O)c1ccc(NC(=O)N2CC(C)Sc3ccccc32)cc1 (stereo not drawn)	·	·	·	·	-1%	·
CCCc1ccc(C(=O)NC(=O)c2ccccc2O)cc1	?	-15%	0.37µM*	0.066µM*	-16%	-52%
Cn1cc(C(=O)NC2CCCCCC2)c(=O)c2cc(S(=O)(=O)N3CCCC3)ccc21	-4%	9%	41%	5%	?	-22%
COc1ccc(N(Cc2cc3ccccc3[nH]c2=O)S(=O)(=O)c2ccc(OC)cc2)cc1	-21%	-3%	?	-25%	3%	-5%
OCCCNc1cc(-c2ccnc(Nc3cccc(Cl)c3)n2)ccn1	2µM*	-14%	0.41µM*	0.74µM*	9%	35%
CCCNC(=O)C1=CC(c2ccc3c(c2)OCO3)=NS(=O)(=O)N1C	·	·	·	·	3%	·
CCC12C(=O)C(CC)(C(c3ccccc3)=C1c1ccccc1)[C@@H]1C(=O)N(c3ccccc3)C(=O)C12 (stereo partly drawn)	14µM*	-20%	?	2.1µM*	-9%	-18%

Screens from PubChem.
